Hits are enriched below; roughly 4.7% of the tested compounds scored in any of these assays.
tim10-1 inh – growth inhibitors of tim10-1 mutant yeast; inhibition, % at 20 µM; S. cerevisiae tim10-1 ts strain growth, BacTiter-Glo, 24 h; AID 463190; hit rate 2.2% among 330,000;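 active = inhibition of at least 40%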;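 note: mutant grown at 25 °C; 0% = DMSO wells with yeast and 100% = wells holding no yeast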
PfHsp90 yeast 2 – reduces growth (ATP signal) of yeast expressing P. falciparum Hsp90; S. cerevisiae expressing PfHsp90, BacTiter-Glo ATP, 48 h; yeast lacking PDR1 and PDR3 efflux regulators; inhibition, % at 9.4 µM; hit rate 0.32% among 310,000; AID 504621;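 active = every replicate shows inhibition above about 80%, whatever the replicate mean, limit read from the data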;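 note: 0% = DMSO neutral controls and 100% = 20 µM radicicol positive controls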
SKKanGAS inh – SKKanGAS growth inhibition; S. pyogenes SKKanGAS, kanamycin growth, BacTiter-Glo, 6 h; inhibition, % at 7.5 µM; hit rate 1.3% among 300,000; AID 1662;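 active = mean replicate score, as percent of positive control median, at least 50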;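 note: strain carries kanamycin resistance gene driven by streptokinase promoter and grows in 40 µg/ml kanamycin; loss of luminescence reflects streptokinase promoter inhibition or plain growth inhibition; 0% = median of DMSO wells and 100% = positive control at its reference dose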
TIM10 inh – inhibits growth of TIM10 yeast strain; inhibition, % at 10 µM; AID 463195; hit rate 1.4% among 330,000; S. cerevisiae TIM10 strain growth, BacTiter-Glo luminescence, 24 h;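 active = inhibition of 40% or more at the single tested concentration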;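 note: wild-type TIM10 isogenic control strain grown at permissive 25 °C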
EBI2 antag – EBI2 (human) antagonism; P32249; EBI2 beta-arrestin recruitment, luminescence, 7a,25-OHC stimulated; inhibition, % at 5 µM; hit rate 0.81% among 360,000; AID 651636; in the data active = inhibition above about 38%;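 note: enzyme fragment complementation signal reports receptor beta-arrestin coupling in cells; 0% = agonist plus DMSO wells and 100% = wells without agonist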
Target sequence (P32249 whole entry, looked up, the tested form may be a part): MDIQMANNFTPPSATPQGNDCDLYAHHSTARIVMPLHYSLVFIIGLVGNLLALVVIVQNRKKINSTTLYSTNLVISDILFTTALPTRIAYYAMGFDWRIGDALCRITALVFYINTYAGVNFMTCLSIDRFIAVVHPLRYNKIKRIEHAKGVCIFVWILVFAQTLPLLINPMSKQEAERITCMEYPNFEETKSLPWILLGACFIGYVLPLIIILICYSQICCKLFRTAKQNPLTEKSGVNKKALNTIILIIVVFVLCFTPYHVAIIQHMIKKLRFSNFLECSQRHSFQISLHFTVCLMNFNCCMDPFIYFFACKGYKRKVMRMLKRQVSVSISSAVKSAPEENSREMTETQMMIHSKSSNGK
tim23-1 inh – growth inhibitors of tim23-1 mutant yeast; S. cerevisiae tim23-1 growth, BacTiter-Glo luminescence, 24 h; inhibition, % at 20 µM; hit rate 1.3% among 330,000; AID 463212;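 active = growth inhibition of the mutant yeast at or above 50%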;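 note: temperature-sensitive mutant grown at 25 °C; plate controls were DMSO-treated mutant yeast for no effect and medium wells lacking yeast for full effect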
Numbers without * were called inactive.

O=c1[nH]oc2c1CCNC2 was read as tim10-1 inh -5, PfHsp90 yeast 2 -3, TIM10 inh -1, EBI2 antag -1 and tim23-1 inh -1.
For FC(F)(F)c1cccc(C2NCc3ccccc3-n3cccc32)c1 (configuration not stated) the results were tim10-1 inh 40, PfHsp90 yeast 2 1, SKKanGAS inh 12, TIM10 inh 26, EBI2 antag 8 and tim23-1 inh 35.
Screening COc1cccc(C(=O)C2CN(C)CC2c2ccc(Cl)cc2)c1 (configuration not stated) returned tim10-1 inh 8, PfHsp90 yeast 2 -3, SKKanGAS inh 2, TIM10 inh 3, EBI2 antag 0 and tim23-1 inh 14.
CNCC(O)c1cc(OCc2ccccc2)c(OCc2ccccc2)cc1F (configuration not stated) was read as tim10-1 inh 0, PfHsp90 yeast 2 -22, SKKanGAS inh 12, TIM10 inh -7, EBI2 antag -13 and tim23-1 inh 9.
`CNc1cc(Cl)c2nonc2c1[N+](=O)[O-]` gave PfHsp90 yeast 2 8, SKKanGAS inh 35 and EBI2 antag 80*.
`O=C(N/N=C/c1c(O)n(CCC2=CCCCC2)c(=O)[nH]c1=O)c1ccccc1` gave tim10-1 inh 11, PfHsp90 yeast 2 2, SKKanGAS inh 62*, TIM10 inh 5, EBI2 antag 5 and tim23-1 inh -5.
`N#CC1(c2ccccc2)CCN(C2CC(=O)N(c3cccc(F)c3)C2=O)CC1` (configuration not stated) gave tim10-1 inh 6, PfHsp90 yeast 2 5, SKKanGAS inh 1, TIM10 inh -1, EBI2 antag -1 and tim23-1 inh 13.
Screening Cc1nn(-c2ccccc2)c(Cl)c1C1C(C#N)=C(N)Oc2c1c(=O)oc1ccccc21 (configuration not stated) returned tim10-1 inh 21, PfHsp90 yeast 2 -38, SKKanGAS inh 108*, TIM10 inh 14, EBI2 antag -3 and tim23-1 inh 26.
`COc1cc2c(cc1/C=C/[N+](=O)[O-])OCO2` gave PfHsp90 yeast 2 106*, SKKanGAS inh 6 and EBI2 antag -38.
CN(C)C1C(=O)C(C(N)=O)=C(O)C2(O)C(=O)C3=C(O)c4c(O)cccc4C(C)(O)C3C(O)C12 (configuration not stated) was read as tim10-1 inh 14, PfHsp90 yeast 2 -8, SKKanGAS inh 105*, TIM10 inh -5, EBI2 antag -8 and tim23-1 inh 5.
`O=C1NCCN2CCCC12` (configuration not stated) gave tim10-1 inh 8, PfHsp90 yeast 2 -28, TIM10 inh -7, EBI2 antag -13 and tim23-1 inh 5.
C=C1C(=O)O[C@@H]2C[C@@H](C)[C@@H]3C4OC4C(=O)[C@@]3(C)[C@@H](O)[C@H]12 (some centres not stated) was read as tim10-1 inh 23, PfHsp90 yeast 2 10, SKKanGAS inh -5, TIM10 inh 22, EBI2 antag 42 and tim23-1 inh 28.
CCCCCn1c(=O)c(C(=O)NCc2ccc(Cl)cc2)c(O)c2ccccc21 was read as tim10-1 inh -5, PfHsp90 yeast 2 26, SKKanGAS inh 17, TIM10 inh -10, EBI2 antag 9 and tim23-1 inh 14.
`CCCCCCCn1c(=O)c(C(=O)Nc2cnccn2)c(O)c2ccccc21` gave tim10-1 inh -25, PfHsp90 yeast 2 30, SKKanGAS inh 60*, TIM10 inh 8, EBI2 antag 0 and tim23-1 inh 34.
`CCCCn1c(=O)c(C(=O)Nc2ncccc2C)c(O)c2ccccc21` gave tim10-1 inh -5, PfHsp90 yeast 2 -23, SKKanGAS inh 107*, TIM10 inh -14, EBI2 antag -8 and tim23-1 inh 9.
CN1CCN(c2ccc([N+](=O)[O-])c3no[n+]([O-])c23)CC1 was read as PfHsp90 yeast 2 -263, SKKanGAS inh 104* and EBI2 antag -6.
Cc1ccccc1CN1CCCN(Cc2ccc(Cl)cc2)S1(=O)=O was read as tim10-1 inh 11, PfHsp90 yeast 2 3, SKKanGAS inh 63*, TIM10 inh 7, EBI2 antag 5 and tim23-1 inh 21.
COc1cccc(OCC(=O)N2CCN(C)CC2)c1 was read as tim10-1 inh 9, PfHsp90 yeast 2 11, SKKanGAS inh -2, TIM10 inh 8, EBI2 antag -4 and tim23-1 inh 19.
For COC[C@H]1OC(=O)c2coc3c2[C@@]1(C)C1=C(C3=O)[C@@H]2CCC(=O)[C@@]2(C)C[C@H]1OC(C)=O the results were PfHsp90 yeast 2 106* and EBI2 antag 7.
For O=C1C(=O)c2cccc3cccc1c23 the results were tim10-1 inh -13, PfHsp90 yeast 2 -14, SKKanGAS inh -2, TIM10 inh 11, EBI2 antag 57* and tim23-1 inh 15.
`O=C(c1cc2cc(F)ccc2[nH]1)N1CCC2(CC1)OCCO2` gave tim10-1 inh 8, PfHsp90 yeast 2 -11, SKKanGAS inh 4, TIM10 inh 8, EBI2 antag 41 and tim23-1 inh -1.
Screening COC(=O)C(O)(c1ccc(N=Cc2ccccc2O)c(C)c1)C(F)(F)F (configuration not stated) returned tim10-1 inh -2, PfHsp90 yeast 2 -38, SKKanGAS inh -1, TIM10 inh -7, EBI2 antag -7 and tim23-1 inh 5.
For O=c1oc2ccccc2c(O)c1C(c1ccc([N+](=O)[O-])cc1)c1c(O)c2ccccc2oc1=O the results were PfHsp90 yeast 2 -34, SKKanGAS inh 62* and EBI2 antag 5.
CC1CCN(C(CC(=O)c2ccccc2)C(=O)c2ccccc2)CC1 (configuration not stated) was read as PfHsp90 yeast 2 113* and EBI2 antag 15.
For O=c1c2ccccc2nc(-c2ccccc2)n1-c1ccccc1 the results were tim10-1 inh 23, PfHsp90 yeast 2 4, SKKanGAS inh 1, TIM10 inh 22, EBI2 antag -8 and tim23-1 inh 27.
`CCCCC/C=C\C/C=C\C/C=C\C/C=C\CCCC(=O)Nc1ccc(O)cc1` gave SKKanGAS inh 107*.
CCCCCn1c(=O)c(C(=O)Nc2cnccn2)c(O)c2ccccc21 was read as tim10-1 inh 7, PfHsp90 yeast 2 11, SKKanGAS inh 81*, TIM10 inh 22, EBI2 antag 1 and tim23-1 inh 35.
For O=C(/C=C/c1c[nH]c2ccccc12)c1c(O)n(CCc2ccccc2)c(=O)[nH]c1=O the results were tim10-1 inh -10, PfHsp90 yeast 2 -12, SKKanGAS inh 85*, TIM10 inh -8, EBI2 antag 4 and tim23-1 inh 4.
CCCCn1c(O)c(/C=N/NC(=O)c2ccncc2)c(=O)[nH]c1=S was read as tim10-1 inh -31, PfHsp90 yeast 2 -4, SKKanGAS inh 106*, TIM10 inh -17, EBI2 antag 1 and tim23-1 inh -9.

Screens as filed in PubChem BioAssay.
